Assay outcomes: PubChem BioAssay, several laboratories
A selection: hits, their analogues and other compounds. The true share with any hit is near 5.3%.
PostGolgi ctrl – growth inhibition of yeast control strain, primary screen, counter-screen for post-Golgi transport modulator project | efflux-deficient yeast background strain, growth absorbance A615, 16 h | inhibition, % at 10 µM | 98,000 compounds, 5% hits
MT1-MMP txn act – MT1-MMP promoter reporter activation – cell-based, luciferase luminescence, primary screen. HT1080 MT1-MMP promoter luciferase reporter, overnight; hits give high values. activation factor at 10 µM. 86,000 compounds, 0.16% hits;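 active means activation factor of at least 2 for MT1-MMP transcription at 10 µM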
PostGolgi yeast – phenotypic screen on post-Golgi transport, primary screen | post-Golgi transport phenotypic cell assay | 98,000 compounds, 0.9% hits | inhibition, % at 10 µM;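 further: yeast cells grown in 1536-well plates; yeast grown about 18 h at 30C before absorbance read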
Measles CPE – compounds protecting cells from measles virus cytopathic effect, primary screen, measles RdRp inhibitor project, single point, MLSMR library, absorbance; 140,000 compounds, 1.5% hits; Measles virus-infected cells, CPE protection; protection (pct of control), % at 4 µM; in the data active means protection mostly above about 24%, no sharp cut-off; inactive means mostly below about 26%
* hit, by the source's call; / = no result given. Unless noted, no stated cut-off is given here; in the data, active means inhibition above about 30%; inactive means the rest.

SMILES | PostGolgi ctrl | MT1-MMP txn act | PostGolgi yeast | Measles CPE
O=C(NCc1ccc2c(c1)OCO2)c1cccc2c1C(=O)N(C1CCCCC1)C2 | 13.6 | 1 | 4.4 | 13.1
CCOC(=O)N1CCC(N2Cc3cccc(C(=O)Nc4ccc(CC)cc4)c3C2=O)CC1 | 34.4* | 1.1 | -0.2 | 3.5
Clc1ccc2ncc(-c3nnnn3-c3ccccc3)c(-c3ccccc3)c2c1 | 36.5* | / | 10.6 | 3.2
COc1ccc2[nH]c(=O)c(CN(CCCN3CCOCC3)C(=O)NCc3ccccc3)cc2c1 | 6.0 | 1.1 | -1.8 | 6.1
CCOC(=O)c1cnn2cc(-c3[nH]ncc3[N+](=O)[O-])cnc12 | / | / | / | 33.4*
CCCS(=O)(=O)c1cn2cccc(N)c2c1S(=O)(=O)CCC | 31.3* | 1.5 | -0.6 | 30.6
C[C@@H](C(=O)Nc1ccc2ccccc2c1)[C@@H]1C[C@@]1(C)[C@@H](NC(=O)c1ccncc1Cl)c1ccccc1 | / | 1.2 | / | /
Cc1cc(C)n(-c2nc3nonc3nc2Nc2cccc(C)c2C)n1 | 0.5 | / | -4.6 | 31.2*
CCCCCc1ccc(CC(=O)Nn2c(C)nc3ccccc3c2=O)cc1 | 41.3* | 1 | -3.4 | 20.1
O=C(NCc1ccco1)c1cnn2c1NC(c1ccccc1)CC2C(F)(F)F (configuration not stated) | 2.5 | 1.1 | -6.4 | 1.9
O=C(CN1CCN(c2ncc(C(F)(F)F)cc2Cl)CC1)N1CCN(c2ncc(C(F)(F)F)cc2Cl)CC1 | 30.2* | 1 | -4.2 | 10.2
O=C(c1cccnc1)N1C2CCC1CC(O)(c1ccc(F)cc1)C2 (configuration not stated) | 12.7 | 1 | 21.6 | 4.7
CCC(CC)C(=O)Nc1cccc(C(=O)NCc2ccco2)c1 | 42.4* | 1.2 | -5.0 | 22.1
Cc1ccc(CSC2=NCCN2C(=O)c2ccco2)cc1 | 0.7 | 1 | 2.2 | 5.3
Cc1ccc2nc(SCC(=O)NNC(=O)c3ccccc3)[nH]c2c1 | / | / | / | 22.0
c1ccc(C(c2nnnn2Cc2ccco2)N2CCN(c3nc4ccccc4s3)CC2)cc1 (configuration not stated) | / | 1.2 | / | 21.0
CNC(=O)[C@H](C)[C@H]1C[C@]1(C)[C@H](NC(=O)OCc1ccccc1)c1ccccc1 | / | 1.3 | / | /
CC(C)c1nc(SCC(=O)N2CCCc3ccccc32)c2c(=O)n(C)c(=O)n(C)c2n1 | 35.5* | / | 10.1 | 5.3
CC(=NCc1ccco1)c1c(O)n(C2CCCCC2)c(=O)[nH]c1=O | 44.2* | 1 | 17.9 | 1.9
O=C(O)CC1(CC(=O)Nc2ccc3ccccc3c2)CCCCC1 | 7.4 | 1 | 3.5 | 3.5
O=c1nc2s/c(=C\c3ccc(-c4ccccc4[N+](=O)[O-])o3)c(=O)n2nc1-c1ccccc1 | / | / | / | 9.6
OCCN1CCN(Cc2cccc(Oc3ccc(Cl)cc3)c2)CC1 | 43.7* | 1.1 | 3.9 | 10.7
COc1ccc(N2C(=O)NC(NC(=O)c3ccncc3)(C(F)(F)F)C2=O)cc1 (configuration not stated) | 6.5 | / | 4.2 | 6.4
CCOC(=O)c1cnc2c(-c3ccccc3)cnn2c1N | 6.3 | 0.8 | -3.6 | 4.6
Cc1cc(N2CCCC2)nc(SCC(=O)c2ccccc2)n1 | / | 1.5 | / | 4.8
SMILES | PostGolgi ctrl | MT1-MMP txn act | PostGolgi yeast | Measles CPE
O=C(Nc1cccc(F)c1)C1CCCN1S(=O)(=O)c1cccc2cccnc12 (configuration not stated) | 17.2 | 1.1 | 2.2 | 11.7
COc1ccc2c(Cl)c(-c3nnc4n3CCCCC4)sc2c1 | 17.5 | 1.2 | -3.2 | 42.7*
O=C(c1ccco1)N1CCCC(c2ccccc2)C1 (configuration not stated) | 13.6 | 1.1 | 0.6 | 16.0
CCn1c(=O)[nH]c2cc(C(=O)N3CCN(c4ccccc4)CC3)ccc2c1=O | 4.7 | 1.2 | 36.5* | 5.2
CCOC(=O)C(=CNc1ccc(C)cc1C)C(=O)OCC | 20.2 | / | 6.6 | 37.4*
CCOc1ccccc1C1N(c2ccc(OC)cc2)C(=O)C2CCCN21 (configuration not stated) | 33.6* | 1.2 | -2.2 | 7.1
C=CCN1CCN(c2ccncc2S(=O)(=O)N2CCOCC2)CC1 | -8.5 | / | -8.2 | 11.5
O=c1[nH]c2ccc(Cl)cc2c(-c2ccccc2)c1N1CCN(c2ccccn2)CC1 | 81.7* | 1.1 | 30.6* | 16.1
CC1(c2ccccc2)NC(=O)N(CC(=O)NC(=O)NCc2ccco2)C1=O (configuration not stated) | 2.6 | 1 | -0.5 | 5.2
Cc1noc(C)c1CSc1nc2sc3c(c2c(=O)n1C)CCCC3 | 39.6* | 0.8 | 0.2 | 96.1*
Nc1c(C(=O)NCc2ccc3c(c2)OCO3)nnn1-c1ccc(OC(F)(F)F)cc1 | 8.4 | 1.1 | -15.0 | 53.9*
Clc1ccc(Cn2nnc(-c3ccc(CN4CCOCC4)cc3)n2)cc1 | 50.9* | 1.2 | 82.0* | 3.1
Oc1ccc(N2CCN(C(=S)NCCc3ccccc3)CC2)cc1 | 89.7* | / | 104.7* | 1.8
Cc1cc2cc(CCNC(=O)c3cccc([N+](=O)[O-])c3)c(=O)[nH]c2cc1C | / | / | / | 24.8
O=C(CN1CCCN(Cc2ccc(F)cc2Cl)C1=O)NC1CCCCCC1 | 13.6 | 0.9 | -5.8 | 5.7
COc1cccc(-n2nc(C(=O)O)c3ccccc3c2=O)c1 | 8.2 | 1.2 | 5.9 | 45.4
COc1ccc(C(=O)NC2(C(F)(F)F)NC(=O)N(CCCc3ccccc3)C2=O)cc1OC (configuration not stated) | / | / | / | 5.4
COC(=O)c1ccc(C(NC(=O)OCc2ccccc2)/C(F)=C/[C@@H](C)C(=O)N2CCN(C)CC2)cc1 (some centres not stated) | / | 1.5 | / | /
O=C(c1cc(-c2ccco2)nc2ccccc12)N1CCN(c2ccc(F)cc2)CC1 | / | / | / | 9.8
O=[N+]([O-])c1nn(-c2ccc3c(c2)OCCO3)n(O)c1=Nc1ccc(Cl)cc1 | 57.2* | / | 39.5* | 4.1
CC1CCC(NC(=O)c2ccc3nc[nH]c3c2)CC1 (configuration not stated) | -5.1 | 1.4 | 1.8 | 17.1
Cc1nnc(NCc2n[nH]c(=O)c3ccccc23)c2ccccc12 | 1.2 | 1.1 | 7.7 | 7.0
CC(C)(C)c1ccc(OCC(=O)N/N=C/c2ccsc2)cc1 | / | / | / | 2.7
CCNC(=S)NNC(=O)CCn1cc(C)cn1 | / | / | / | 5.1
CC(C)Cc1nnc(NC(=O)c2cc(-c3ccccc3)nc3ccccc23)s1 | 10.8 | / | 7.8 | 43.9*
SMILES | PostGolgi ctrl | MT1-MMP txn act | PostGolgi yeast | Measles CPE
COc1ccc(C(=O)NC(=S)Nc2ccc(N3CCOCC3)c(Cl)c2)cc1[N+](=O)[O-] | / | / | / | 8.9
CCN(CC)c1ccc(-c2nc3cnccn3c2NC2CCCC2)cc1 | 35.0* | 1.5 | -8.4 | 27.2
COC(=O)CNC(=O)c1nn(-c2cccc(OC)c2)c(=O)c2ccccc12 | 11.5 | 1.3 | 3.8 | 44.4*
O=C(OCCN1C(=O)c2cccc3c(N4CCOCC4)ccc(c23)C1=O)c1ccccc1Cl | / | / | / | 3.5
Cc1cc(C)c(S(=O)(=O)n2ccc3ccccc32)c(C)c1 | 0.6 | 1.1 | 1.1 | 7.4
CCOc1ccc(S(=O)(=O)NCc2ccc(OC)cc2)c2cccnc12 | / | 1.2 | / | 2.6
Cc1cc(NC(=O)COC(=O)C(Nc2ccc(C(F)(F)F)cc2Cl)C(C)C)no1 (configuration not stated) | 59.1* | 1.1 | 3.4 | 14.0
Cc1onc(-c2ccccc2)c1C(=O)Nc1cc(C(F)(F)F)ccc1N1CCOCC1 | 43.3* | 0.4 | 1.9 | 2.4
Cc1ccc(C(C)C)c(OCc2ccc(C(=O)N/N=C/c3cccc(O)c3O)cc2)c1 | / | / | / | 5.3
